Assay [1] is described as follows: qHTS assay for small molecules that induce genotoxicity in human embryonic kidney cells expressing luciferase-tagged ATAD5 (AID 651632). Also: % is scaled to controls: 0 for no effect and ±100 for the full control effect; nearly all actives have a fitted effect of over 15% in size. A digest of the protocol: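 Increased luciferase signal from ATAD5-tagged reporter cells indicates DNA-damage-driven ATAD5 induction. HEK293T cells are treated for 16 hr at 37C before detection with Amplite.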
The nature of assay [2]: qHTS assay for small molecules that induce genotoxicity in human embryonic kidney cells expressing luciferase-tagged ATAD5 - cell viability (AID 651634; calls by dose curve; also: % is scaled to controls: 0 for no effect and ±100 for the full control effect; nearly all actives have a fitted effect of over 25% in size). A digest of the protocol: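 Cytotoxicity counterscreen in HEK293T cells bearing an ATAD5-luciferase reporter: live-cell protease activity measured by CellTiter-Fluor fluorescence after 15.5 hr compound exposure.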
Assay [3] in a line: qHTS assay for small molecule disruptors of the mitochondrial membrane potential - cell viability (AID 720634; calls by dose curve; also: nearly all actives have a fitted effect of over 20% in size; also: potency is read from the fitted curve at half-maximal effect). A digest of the protocol:
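After overnight attachment at 37 C, HepG2 cells received compound or DMSO vehicle for 1 hr. Viability is then taken from ATP-driven luminescence following a 30 min room-temperature CellTiter-Glo step.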

The nature of assay [4]: qHTS assay for small molecule disruptors of the mitochondrial membrane potential (AID 720635). Also: potency is read from the fitted curve at half-maximal effect. A digest of the protocol: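 HepG2 cells exposed to compound 1 hr at 37C, then Mito-MPS dye 30 min. Ratio read of aggregate (540/590 nm) versus monomer (490/535 nm) fluorescence.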
Assay [5] is described as follows: qHTS assay to test for compound auto fluorescence at 590 nm (red) in HepG2 cells (AID 720674). Also: % is scaled to controls: 0 for no effect and ±100 for the full control effect. A digest of the protocol:
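Fluorescence at 590 nm emission following 540 nm excitation was recorded from HepG2 wells one hour after compound transfer, with DMSO-only wells as vehicle and Rose Bengal sodium equivalency as the scale.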

A short description of assay [6]: qHTS assay to test for compound auto fluorescence at 535 nm (green) in HepG2 cells (AID 720675). Also: % is scaled to controls: 0 for no effect and ±100 for the full control effect.
Assay [7] in a line: qHTS assay to test for compound auto fluorescence at 460 nm (blue) in HEK293 cells (AID 720678). Also: % is scaled to controls: 0 for no effect and ±100 for the full control effect. A digest of the protocol:
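Blue-channel (Ex/Em 405/460 nm) intensity measured in HEK293 cultures after overnight compound exposure at 37C; signal expressed relative to triamterene. Cells plated 2,000 per well in 10% dialyzed FBS medium and allowed 4-5 hr to attach.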

Assay [8] can be described thus: qHTS assay to test for compound auto fluorescence at 590 nm (red) in HEK293 cells (AID 720679). Also: % is scaled to controls: 0 for no effect and ±100 for the full control effect. A digest of the protocol:
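Red-channel autofluorescence (Ex/Em 540/590 nm; Rose Bengal sodium reference) was measured after overnight 37C, 5% CO2 exposure of attached HEK293 cells, 2,000 per well in medium with 10% dialyzed FBS.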

Assay [9] can be described thus: qHTS assay to test for compound auto fluorescence at 535 nm (green) in HEK293 cells (AID 720680). Also: % is scaled to controls: 0 for no effect and ±100 for the full control effect.
Assay [10] is described as follows: qHTS assay to test for compound auto fluorescence at 460 nm (blue) in HEK293 cell free culture (AID 720681). Also: % is scaled to controls: 0 for no effect and ±100 for the full control effect. A digest of the protocol: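 Compounds were added to cell-free DMEM with 10% FBS and fluorescence read directly. The blue channel used 405 nm excitation and 460 nm emission, with triamterene as the reference fluorophore.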
Assay [11] in a line: qHTS assay to test for compound auto fluorescence at 535 nm (green) in HEK293 cell free culture (AID 720682). Also: % is scaled to controls: 0 for no effect and ±100 for the full control effect. A digest of the protocol:
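No cells present: wells hold DMEM supplemented with 10% FBS, into which compound or vehicle is pinned. Green emission is then recorded (485 nm excitation, 535 nm emission) and scaled to fluorescein.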

The nature of assay [12]: qHTS assay to test for compound auto fluorescence at 590 nm (red) in HEK293 cell free culture (AID 720683). Also: % is scaled to controls: 0 for no effect and ±100 for the full control effect. A digest of the protocol:
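Cell-free wells of DMEM with 10% FBS received compound, and intrinsic fluorescence was read at excitation/emission 540/590 nm. Values expressed as equivalence to Rose Bengal sodium.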

A short description of assay [13]: qHTS assay to test for compound auto fluorescence at 460 nm (blue) in HepG2 cell free culture (AID 720685). Also: % is scaled to controls: 0 for no effect and ±100 for the full control effect. A digest of the protocol:
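Compound (23 nL) or DMSO pinned into cell-free MEM with 10% FBS; blue fluorescence read at 405/460 nm excitation/emission, expressed as auto-fluorescence equivalency to triamterene.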

The nature of assay [14]: qHTS assay to test for compound auto fluorescence at 535 nm (green) in HepG2 cell free culture (AID 720686). Also: % is scaled to controls: 0 for no effect and ±100 for the full control effect.
Assay [15] is described as follows: qHTS assay to test for compound auto fluorescence at 460 nm (blue) in HepG2 cells (AID 720687). Also: % is scaled to controls: 0 for no effect and ±100 for the full control effect. A digest of the protocol: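 HepG2 cells in MEM with 10% FBS, attached overnight at 37 C, were exposed to compound or DMSO for 1 hr at 37 C, 5% CO2. Blue fluorescence was read at 405/460 nm, with triamterene as reference fluorophore.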
A short description of assay [16]: qHTS assay to test for compound auto fluorescence at 590 nm (red) in HepG2 cell free culture (AID 720684). Also: % is scaled to controls: 0 for no effect and ±100 for the full control effect. A digest of the protocol: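 Compound was pinned into wells holding MEM with 10% FBS and no cells, and red fluorescence was read at Ex/Em 540/590 nm. Signal is expressed as auto fluorescence equivalency relative to Rose Bengal sodium.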
The nature of assay [17]: qHTS assay for small molecule agonists of the p53 signaling pathway - cell viability (AID 651633; calls by dose curve; also: nearly all actives have a fitted effect of over 30% in size; also: potency is read from the fitted curve at half-maximal effect). A digest of the protocol: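 p53RE-bla cells were treated with compound for 16 hours at 37 C. Cytotoxicity was then measured as CellTiter-Glo luminescence after 30 min at room temperature.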
Assay [18] deals with Glucocorticoid receptor (Homo sapiens) (UniProt P04150). The assay is described as follows: qHTS assay to identify small molecule agonists of the glucocorticoid receptor (GR) signaling pathway (AID 720691; active = well fitted activation curve with a large enough effect in the signal ratio in the repeat runs, not every such curve was filed as active; the % refers to the signal ratio; also: % is scaled to controls: 0 for no effect and ±100 for the full control effect). A digest of the protocol:
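Agonist mode in a HeLa line carrying a GRE-controlled beta-lactamase reporter. Compounds act for 18 h at 37 C before a 2 h room-temperature FRET substrate step and fluorescence reading.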

Molecules are shown by their SMILES. Values without a mark were called inactive. Records with an inconclusive call do not appear. The source made the active and inactive calls. Unless noted, calls follow the shape of the dose curve; as a rule, active = well fitted curve in the direction sought with a large enough effect in the repeat runs; inconclusive = weak or mixed curves; inactive = no such curve, though single readings can be large; an effect the other way counts as inactive or inconclusive.

Sequence of Glucocorticoid receptor (Homo sapiens) (P04150 whole entry, looked up): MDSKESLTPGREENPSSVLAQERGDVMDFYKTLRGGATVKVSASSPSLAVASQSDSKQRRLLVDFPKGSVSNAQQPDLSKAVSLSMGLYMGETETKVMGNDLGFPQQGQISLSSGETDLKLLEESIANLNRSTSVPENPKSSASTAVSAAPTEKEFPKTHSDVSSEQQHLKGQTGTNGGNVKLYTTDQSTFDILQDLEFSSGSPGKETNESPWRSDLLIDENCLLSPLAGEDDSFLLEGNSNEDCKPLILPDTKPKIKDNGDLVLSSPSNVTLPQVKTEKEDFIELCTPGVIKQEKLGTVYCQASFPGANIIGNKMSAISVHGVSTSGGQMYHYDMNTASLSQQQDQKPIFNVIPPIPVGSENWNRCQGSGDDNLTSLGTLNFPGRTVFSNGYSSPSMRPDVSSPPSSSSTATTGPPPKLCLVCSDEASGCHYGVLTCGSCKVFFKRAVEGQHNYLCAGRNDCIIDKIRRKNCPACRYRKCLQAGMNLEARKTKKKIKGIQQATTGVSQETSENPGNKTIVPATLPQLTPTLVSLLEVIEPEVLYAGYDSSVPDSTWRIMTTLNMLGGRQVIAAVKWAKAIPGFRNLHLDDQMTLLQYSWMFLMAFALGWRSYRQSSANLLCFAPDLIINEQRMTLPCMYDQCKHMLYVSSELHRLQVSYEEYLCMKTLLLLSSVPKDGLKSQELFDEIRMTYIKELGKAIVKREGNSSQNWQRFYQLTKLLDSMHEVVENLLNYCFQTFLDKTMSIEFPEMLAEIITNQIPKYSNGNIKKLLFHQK

For the compound `CC(C)N1C(=O)N(c2ccccc2)CSC1=NC(C)(C)C`, the Potency result in [1], in [2], in assay [7], in assay [10], in assay [13] and in assay [15] was “inactive” throughout. Moreover, the Potency in assay [3] was 15.4 µM (active); in assay [4], 38.6 µM (active). Also, the compound was called inactive in assay [5], in [6], in assay [8], in [9], in [11] and in assay [12]. Further, in [14], the compound was called inactive.

Take `Clc1ccc(CCC(Cn2ccnc2)Sc2c(Cl)cccc2Cl)cc1` (stereo not drawn): the Potency entry in assay [1], in assay [2] and in [3] was “inactive” in each case. Also, in assay [5], the fluorescence, relative to Rose Bengal was -0.283% [at 18.6 µM]. The fluorescence, % of fluorescein control was -0.0029% [at 18.6 µM] in [6] and 0.0716% [at 18.6 µM] in assay [14]. Moreover, in assay [7], the fluorescence, % of triamterene was 0.0582% [at 18.6 µM]. Also, the fluorescence, % of fluorescent control is 0.0698% [at 18.6 µM] in [8]; 0.052% [at 18.6 µM] in assay [10]; -0.0573% [at 18.6 µM] in assay [12]; 0.0259% [at 18.6 µM] in assay [13]; -0.0565% [at 18.6 µM] in [15]. Further, the fluorescence, % of fluorescein in assay [9] was 0.0661% [at 18.6 µM]. The activity change in assay [11] is -0.055% [at 18.6 µM]. In addition, the fluorescence, % of Rose Bengal in assay [16] was 0.657% [at 18.6 µM].

In the case of `OC(c1ccc(Cl)cc1)(c1ccc(Cl)cc1)C(Cl)(Cl)Cl`, the Potency result in assay [1], in [7], in [10], in assay [13] and in assay [15] was “inactive” each time. Also, the Potency in assay [17] is 61.1 µM (active); in [4] it was 6.11 µM (active). Further, the compound was classed as inactive in assay [5], in [6], in assay [9], in assay [11], in [12] and in assay [16]. For the same compound, the call in [14] was inactive.

`Oc1c(Br)c(Br)c(Br)c(Br)c1Br`: the Potency entry in assay [1], in assay [3], in assay [7], in assay [10], in [13] and in assay [15] was “inactive” in each case. Also, the Potency entry in assay [18] was “inactive”. For the same compound, the Potency was 17.3 µM (active) in assay [17] and 2.45 µM (active) in assay [4]. For the same compound, the call in assay [5], in assay [6], in assay [9], in assay [11], in [12] and in assay [16] was inactive. For the same compound, the result in assay [14] was inactive.

Regarding `O=[N+]([O-])c1c2ccccc2cc2ccccc12`, the Potency result in assay [1], in [17], in assay [2], in [7], in [10] and in assay [13] was “inactive” each time. Moreover, the Potency entry in assay [15] was “inactive”. The Potency in assay [4] was 8.53 µM (active). In addition, the compound was classed as inactive in assay [5], in assay [6], in assay [9], in assay [11], in assay [12] and in [16]. The compound was called inactive in assay [14].

As for `Cc1cc(SCc2sc(-c3ccc(C(F)(F)F)c(F)c3)nc2C)ccc1OCC(=O)O`, the Potency entry in [1], in assay [7], in [10] and in [15] was “inactive” each time. For the same compound, in assay [17], the Potency was 48.6 µM (active). In addition, the compound was classed as inactive in assay [5], in assay [6], in [8], in assay [9], in [11] and in [12]. The call in [16] and in assay [14] was inactive.

The values above are taken from PubChem BioAssay (Tox21).
